Key:
Test in all cases: PBM binding z-score (relative to random genomic background probes); higher = stronger binding; sequences stand for … in GC…GCGATTGACAGCGTAGAATGAAGG
[1] = tested on: PPARg:RXRa DBDmut IVT, anti-RXR (DBD mutation: RXRa K156A/R161A, NR concentration 270 nM, RXRa partner concentration 90 nM)
Outline: (§1)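 The probes on custom Agilent 4×180K protein-binding microarrays were double-stranded, with 34-nt variable regions bearing direct-repeat seeds, single-nucleotide variants, half-site ablations and random human genomic background sequences. Incubation lasted 1 h with ligand-free nuclear receptor dimers in PBS pH 7.4, 2% milk, 0.02% Triton X-100, 1 mM DTT, 0.2 mg/mL BSA and 0.4 mg/ml salmon testes DNA. Antibodies against each partner (one per run) detected bound dimers, and fluorescence scans were regression-normalized. Binding z-scores take the random background probes as reference.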

[2] = tested on: PPARg:RXRa IVT, anti-PPARg (NR concentration 270 nM, RXRa partner concentration 90 nM)
Outline: as §1

[3] = tested on: PPARg DBDmut:RXRa IVT, anti-PPARg (DBD mutation: PPARg1 K132A/R137A, NR concentration 270 nM, RXRa partner concentration 90 nM)
Outline: as §1

[4] = tested on: PPARg DBDmut IVT, anti-PPARg (DBD mutation: PPARg1 K132A/R137A, NR concentration 270 nM)
Outline: as §1

[5] = tested on: PPARg homodimer (NR concentration 180 nM)
Outline: as §1

[6] = tested on: PXR:RXRa (NR concentration 270 nM, RXRa partner concentration 90 nM)
Outline: as §1

[7] = tested on: PXR homodimer (NR concentration 270 nM)
Outline: as §1

[8] = tested on: RARa:RXR (NR concentration 270 nM, RXRa partner concentration 90 nM)
Outline: as §1

[9] = tested on: RARa homodimer (NR concentration 270 nM)
Outline: as §1

[10] = tested on: RARb:RXRa (NR concentration 270 nM, RXRa partner concentration 90 nM)
Outline: as §1

[11] = tested on: RARb homodimer (NR concentration 270 nM)
Outline: as §1

[12] = tested on: RARg:RXRa (NR concentration 270 nM, RXRa partner concentration 90 nM)
Outline: as §1

[13] = tested on: RARg homodimer (NR concentration 270 nM)
Outline: as §1

[14] = tested on: RXRa DBDmut IVT, anti-RXR (DBD mutation: RXRa K156A/R161A, NR concentration 90 nM)
Outline: as §1

[15] = tested on: RXRa homodimer (NR concentration 180 nM)
Outline: as §1

[16] = tested on: THRa:RXRa (NR concentration 90 nM, RXRa partner concentration 90 nM)
Outline: as §1

[17] = tested on: THRa homodimer (NR concentration 90 nM)
Outline: as §1

[18] = tested on: VDR:RXRa (NR concentration 270 nM, RXRa partner concentration 90 nM)
Outline: as §1

[19] = tested on: VDR homodimer (NR concentration 270 nM)
Outline: as §1

Sequence | PBM binding z-score [1] | PBM binding z-score [2] | PBM binding z-score [3] | PBM binding z-score [4] | PBM binding z-score [5] | PBM binding z-score [6] | PBM binding z-score [7] | PBM binding z-score [8] | PBM binding z-score [9] | PBM binding z-score [10] | PBM binding z-score [11] | PBM binding z-score [12] | PBM binding z-score [13] | PBM binding z-score [14] | PBM binding z-score [15] | PBM binding z-score [16] | PBM binding z-score [17] | PBM binding z-score [18] | PBM binding z-score [19]
AATACAGGGGCATCGTAGGCCAGAGTACGCACAG | 0.577 | 1.26 | 0.192 | 0.567 | -0.0954 | 0.276 | 0.165 | 0.505 | -0.245 | 1.48 | 1.13 | 0.978 | 1.23 | 0.834 | 0.784 | 2.47 | -0.358 | 0.784 | 1.15
CGAACTAGGTCATTGACAGGACAGTGAATAGTAA | 8.1 | 8.32 | 2.23 | 1.53 | 1.77 | 1.89 | 0.245 | 2.44 | 0.499 | 3.79 | 2.71 | 4.63 | 4.21 | 2.33 | 2.61 | 2.98 | 0.802 | 2.2 | 0.793
TGAATGGGGTTATAAGATCAGGGAACGTTGCAAA | 2.58 | 2.71 | 2.28 | 1.59 | 2.39 | 2.25 | 1.48 | 3.06 | 2.01 | 1.69 | 1.49 | 2.3 | 0.965 | 1.6 | 3.95 | 2.45 | 1 | 2.58 | 1.23
CCTATTAGTTGACAATAAGGGCAACCGAAGCTCG | 0.466 | 0.343 | 0.307 | 0.312 | 0.811 | 0.771 | 0.868 | 1.07 | 1.45 | 1.21 | 1.52 | 1.04 | 0.963 | 0.782 | 0.644 | 1.8 | 0.906 | 1.09 | 0.927
CCTATTAGTGGACCATAAGGGCAACCGAAGCTCG | 1.43 | 0.991 | 0.0446 | -0.555 | 0.856 | 0.215 | 0.612 | 0.424 | 0.803 | 1.22 | 1.53 | 0.433 | 0.657 | 0.115 | 0.31 | 1.38 | 0.862 | 0.134 | 0.415
ATCTCTAGGTAAGACTCAGTGCAGTGAAGAACGC | 1.64 | 0.686 | 0.237 | 0.958 | 0.398 | 0.339 | 0.592 | 0.223 | 0.328 | -0.152 | 0.192 | 0.0414 | 0.117 | -0.00244 | 0.00631 | 0.285 | 0.26 | -0.0962 | 0.24
CCGACTGGGGCTAGGTTACCATAACGCACAGCCA | 0.166 | 0.0447 | -1.21 | -1.97 | -0.278 | -0.509 | -0.572 | -0.318 | -0.21 | 0.392 | 0.542 | 0.00576 | 0.24 | -0.639 | 0.166 | 0.173 | -0.0667 | -0.65 | -0.608
CAAGCTAGGTCACGAAAGGTCAAAGTCGAATGAC | 5.1 | 6.14 | 2.17 | -0.0947 | 7.93 | 7.36 | 3.04 | 7.85 | 4.08 | 5.61 | 5.98 | 8.18 | 8.58 | 2.43 | 8.62 | 5.11 | 2.29 | 6.88 | 3.61
CGAACTAGGACAAGGACAGTGAATCTCCGCACGC | 5.04 | 3.15 | 0.0656 | 0.471 | 0.000634 | -0.249 | -0.177 | 0.0939 | -0.389 | 0.708 | 0.532 | 0.083 | 0.606 | 0.343 | 0.0441 | 1.8 | 1.32 | -0.159 | 0.0217
CCAGACAGGTCAAAGGTAACTCAGTCTGGTACGC | 3.48 | 3.96 | -0.0161 | 0.672 | 2.75 | 4.5 | 0.483 | 6.08 | 0.857 | 4.52 | 3.43 | 5.62 | 4.75 | 2.47 | 6.86 | 3.06 | 0.0861 | 3.86 | 0.986
ACTAGCAGGCCGAGTTTGGGTCACTCAAACAAAG | -0.462 | 0.793 | -0.125 | -0.727 | -0.382 | 0.617 | -0.458 | 1.21 | -1.01 | 1.29 | 1.65 | 1.04 | 0.63 | -0.134 | 0.562 | 2.17 | 0.853 | 0.459 | 0.396
TCTGCTAGGTCAGTTCGTCAGCTAACGAGCTGCC | 2.26 | 2.31 | 1.01 | 0.64 | -0.455 | 0.229 | -1.06 | 0.273 | -1.33 | 3.01 | 1.84 | 2.16 | 3 | 0.634 | 0.516 | 1.2 | -0.388 | 0.144 | 0.389
GATACAGGGTCAGCTAGAGGCCAAAGTATGGAAA | 1.15 | 2.73 | 0.457 | 0.0688 | 3.56 | 4.24 | 0.247 | 5.28 | 0.349 | 4.25 | 3.52 | 7.25 | 5.27 | 1.21 | 4.76 | 3.25 | 0.447 | 4.26 | 1.3
CCTCGGAGGACAGAAGGTCACAGCTGTCCGCTTT | 0.643 | 1.32 | -1.36 | -2.05 | 2.05 | 3.33 | -0.204 | 4.13 | 1.25 | 3.77 | 4.26 | 4.72 | 4.05 | 0.581 | 3.83 | 3.36 | 0.632 | 2.64 | 0.765
TCTAGTTGATCAAAGGTCACACACTCGAAATGCG | 2.34 | 4.45 | 1.08 | 1.36 | 4.93 | 5.73 | 2.14 | 6.33 | 3.64 | 4.85 | 4.89 | 6.54 | 5.95 | 2.21 | 7.03 | 4.22 | 2.08 | 5.05 | 2.79

Reference: the supplement of paper PMC6555819
